Bioassay records from PubChem BioAssay.
In the library only some 7.4% were active in any assay of this set; here they are far more common.
SMN2 splice enh: qHTS Assay for Enhancers of SMN2 Splice Variant Expression; HEK293 SMN2-luciferase splicing reporter, luminescence, 30-36 h; Potency, µM (top dose mostly 46.1 µM), without a hit: at the top dose activity change, positive = activation, actives largely listed as activators; actives 2.8% (n = 210,000); further: % of control where 0% means no effect; nearly all actives have a fitted effect of over 55% in size
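qHTS luciferase splicing reporter: luminescence rises when SMN2 exon 7 is included in transfected HEK293 cells. Compound exposure lasted 30-36 h at 37C, with 4.5 mM final sodium butyrate as control, followed by a ONE-Glo read.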
Rab9 prom act: qHTS Assay for Rab9 Promoter Activators; Huh7 Rab9 promoter-luciferase reporter, luminescence, 24 h; Potency, µM (top dose mostly 9.22 µM), inactives show top-dose activation, negative = inhibition, most hits filed as activators; actives 2.8% (n = 320,000); AID 485297, 2010; further: % of control where 0% means no effect; nearly all actives have a fitted effect of over 60% in size
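Cells were plated at 1500 per well in reduced-serum medium with 10% FBS and left 2 h. Compound in DMSO was then added for 24 h at 37 °C. Reporter signal was read by luminescence after 10 min with luciferase detection reagent.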
FLuc counter: qHTS profiling assay for firefly luciferase inhibitor/activator using purifed enzyme and Km concentrations of substrates (counterscreen for miR-21 project) | Luciferin 4-monooxygenase (Photinus pyralis), P08659 | purified FLuc, Km substrates, luminescence inhibition | Potency, µM (highest dose often 57.5 µM), inactives show at the highest dose activity change, negative = inhibition, actives largely listed as inhibitors | actives 6.9% (n = 360,000);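 further: plate controls were vehicle for no effect and reference inhibitor for full effect; nearly all actives have a fitted effect of over 55% in size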
Target sequence (P08659 whole entry, looked up): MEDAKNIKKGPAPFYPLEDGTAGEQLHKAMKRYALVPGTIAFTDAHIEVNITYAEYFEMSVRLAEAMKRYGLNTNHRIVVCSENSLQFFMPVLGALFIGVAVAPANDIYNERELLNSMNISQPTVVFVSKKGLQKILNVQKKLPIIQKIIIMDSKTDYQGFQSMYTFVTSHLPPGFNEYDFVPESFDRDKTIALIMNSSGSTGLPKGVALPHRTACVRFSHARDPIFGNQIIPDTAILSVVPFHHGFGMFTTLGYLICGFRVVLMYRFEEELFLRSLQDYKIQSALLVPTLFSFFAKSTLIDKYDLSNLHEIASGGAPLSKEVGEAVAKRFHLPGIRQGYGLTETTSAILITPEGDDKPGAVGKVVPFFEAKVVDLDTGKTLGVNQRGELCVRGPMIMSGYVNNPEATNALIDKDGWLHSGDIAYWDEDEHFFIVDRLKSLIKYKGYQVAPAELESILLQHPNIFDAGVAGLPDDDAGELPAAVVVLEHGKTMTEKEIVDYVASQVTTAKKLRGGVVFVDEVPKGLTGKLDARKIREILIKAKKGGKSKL
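Purified P. pyralis luciferase (10nM final) with 10uM D-luciferin and 10uM ATP (Km levels) in 50mM Tris acetate pH 7.5, 10mM Mg acetate, 0.01% Tween-20, 0.05% BSA; qHTS 6-point titration, ~60 µM downward; luminescence read.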
NPC1 promoter act: qHTS Assay for NPC1 Promoter Activators | Huh7 NPC1 promoter luciferase reporter, 24 h | Potency, µM (series often up to 9.22 µM), for the others: at the highest dose activation, most hits filed as activators | actives 2.4% (n = 320,000) | AID 485313, 2010; further: % of control where 0% means no effect; nearly all actives have a fitted effect of over 60% in size
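Luminescence read-out of NPC1 promoter-driven luciferase in stably transfected Huh7 cells; compounds delivered in DMSO and left 24 h at 37C, 5% CO2, qHTS titration format.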
ELG1 genotoxic: qHTS screen for small molecules that induce genotoxicity in human embryonic kidney (HEK293T) cells expressing luciferase-tagged ELG1; HEK293T ELG1-luciferase reporter, luminescence, 16 h; Potency, µM (doses to about 46 µM), inactives show at the top dose activity change, positive = activation, actives largely listed as activators; actives 1.3% (n = 330,000); AID 504466, 2011; further: % of control where 0% means no effect; nearly all actives have a fitted effect of over 60% in size
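HEK293T cells expressing luciferase-tagged ELG1 were exposed to compound or DMSO vehicle for 16 hr at 37 °C and 5% CO2. Luciferase activity was then measured with ONE-Glo after 30 min at room temperature.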
An asterisk follows results filed as active; ? = inconclusive; . = no result shown; [ ] = remark or other dose. The call rests on the fitted dose curve; in most records, active means well fitted curve in the direction sought with a large enough effect; inconclusive means small, poorly fitted or top-dose-only effect, or another doubt; inactive means no such curve, though single readings can be large; an effect the other way counts as inactive or inconclusive. Potency means the concentration at half of the fitted maximal effect.

SMILES	SMN2 splice enh	Rab9 prom act	FLuc counter	NPC1 promoter act	ELG1 genotoxic
Cc1cc2oc(=O)c(CC(=O)O)c(C)c2c2occ(-c3ccc(F)cc3)c12	11.6%	.	6.75µM*	.	.
CCOc1ccccc1NS(=O)(=O)c1ccc2c(c1)oc(=O)n2C	-8.6%	.	3.2%	.	.
O=[N+]([O-])c1ccc2c(c1)nc1n2CCCCC1	-12.2%	2.4%	-12.2%	1.7%	0.1%
C=C[C@@H](C)[C@](C)(O)c1ccccc1	0.1%	.	.	.	.
c1ccc(-c2nccnc2-c2ccccc2)cc1	.	1.9%	4.6%	-1.6%	0.0%
CCOC(=O)C1=C(CN2CCN(c3ccc(OC)cc3)CC2)NC(=O)NC1c1ccc(OC)cc1 (stereo not drawn)	.	.	-7.3%	.	.
O=C(Nc1ccc(-c2ccc3nncn3n2)cc1)C1CCCC1	?	14.0%	19µM*	7.1%	-3.2%
CCCSCCCNC(=O)c1ccc2c(c1)nc1n2CCCCC1	.	.	15.1µM*	.	.
Cc1ccc(S(=O)(=O)Oc2ccccc2/C=N/O)cc1	9.0%	19.0%	-6.5%	-4.5%	-1.2%
CCCOC(=O)Nc1ccc(N2CCCCC2)cc1	14.1µM*	.	3.01µM*	.	.
Cc1cccc(-c2nc(Cn3c(=O)cc(-c4ccccc4)c4c(C)nn(C)c43)c(C)o2)c1	.	.	0.8%	.	.
CN(C(=O)COC(=O)c1ccccc1SCC(=O)N1CCCC1)c1ccccc1	.	10.1%	-0.2%	-3.0%	-7.8%
COC(=O)c1cc(Nc2cc(C)nc3ncnn23)cc(C(=O)OC)c1	8.9%	-1.3%	5.2%	-1.2%	1.6%
Cc1ccc(OCC(=O)N2CCCc3ccccc32)cc1	1.8%	13.4%	?	9.6%	2.2%
O=C(/C=C/Nc1ccccc1Br)c1ccccn1	?	.	0.0757µM*	.	.
Cc1ccc(NC(=O)COC(=O)c2ccco2)cc1	.	-1.2%	16.9µM*	-2.1%	4.3%
CC(=O)c1ccc(NC(=O)CN2C(=O)/C(=C/C=C/c3ccccc3)SC2=S)cc1	22.4%	3.3%	?	-0.6%	4.4%
O=C(NC12CC3CC(CC(C3)C1)C2)c1ccc([N+](=O)[O-])o1	.	3.8%	?	0.9%	-0.8%
O=C(CSc1nccc(=O)[nH]1)Nc1ccc2c(c1)OCCO2	.	2.24µM*	10.7µM*	2.24µM*	14.6µM*
Clc1ccccc1/C=N/N1CCN(Cc2ccccc2)CC1	.	7.9%	?	15.7%	9.7%
O=C(CN1CCN(S(=O)(=O)c2ccccc2)CC1)Nc1ccc(N2CCOCC2)cc1	-34.7%	-5.4%	4.6%	-0.3%	0.8%
COc1ccc(-n2nc3cc(C)c(N)cc3n2)cc1Cl	.	2.82µM*	1.07µM*	2.24µM*	?
CC(C)c1ccc(C(=O)N/N=C/c2cccc(Cl)c2Cl)cc1	4.8%	?	8.49µM*	?	0.0%
COc1ccc2c(c1)O[C@@H](c1ccc3c(c1)OCO3)[C@H](OC(=O)NCc1ccc3c(c1)OCO3)C2=O	6.4%	.	.	.	.
COc1ccccc1-c1ccc(SCC(=O)N2CCOCC2)nn1	1.4%	2.5%	1.8%	-5.6%	4.4%
SMILES	SMN2 splice enh	Rab9 prom act	FLuc counter	NPC1 promoter act	ELG1 genotoxic
COc1ccccc1NC(=O)Nc1ccc(Br)cn1	5.2%	16.7%	1.5%	7.6%	4.0%
O=C(/C=C/c1nc2ccccc2s1)N1CCCCCC1	.	2µM*	15.1µM*	3.16µM*	?
CC(=C/c1ccccc1)/C=C1/SC(N2CCOCC2)=NC1=O	?	?	15.1µM*	?	11.0%
O=C(NC1CCN(Cc2ccccc2)CC1)c1cccc(S(=O)(=O)Nc2ccc(F)cc2)c1	.	-29.8%	3.3%	-21.2%	-4.3%
COc1cc(NC(=O)c2nccnc2N)cc(C(=O)Nc2cccc(C(F)(F)F)c2)c1	.	-6.1%	10.7µM*	-3.4%	6.0%
CCOc1cccc(CNc2nnnn2C)c1	.	3.5%	-0.4%	-0.2%	0.2%
Cc1ccc(Nc2ccc(-n3ccnc3)nn2)cc1C	-1.8%	-4.6%	16.9µM*	-2.6%	3.4%
O=C(CCNC(=O)c1ccccc1Cl)Nc1ccc(Cl)c(C(F)(F)F)c1	-57.4%	-8.5%	-1.7%	-2.5%	5.4%
CC(=O)N(C1=C(Cl)C(=O)c2ccccc2C1=O)C1CCCCC1	.	-46.9%	?	-31.7%	1.5%
CCc1ccc(NC(=O)c2ccc3ncsc3c2)cc1	8.91µM*	3.55µM*	2.69µM*	1.41µM*	?
CN(C)c1ccc(C(=O)Nc2cccc(S(=O)(=O)N3CCCC3)c2)cc1	.	?	1.69µM*	23.2%	1.2%
Cc1nn(-c2ccc(Cl)nn2)c(=O)c2ccccc12	?	?	16.9µM*	17.7%	?
CC1(c2cccc(Br)c2)NC(=O)N(CC(=O)Nc2ccc(S(N)(=O)=O)cc2)C1=O (stereo not drawn)	.	7.1%	-0.7%	-4.3%	4.3%
CC1Cc2ccccc2N1C(=O)/C=C/c1cccc(F)c1 (stereo not drawn)	11.2µM*	1.78µM*	6.01µM*	2.24µM*	?
OC[C@H]1O[C@@H](n2cnc3cncnc32)[C@H](O)[C@@H]1O	-23.6%	-1.9%[46.1 µM]	.	7.0%[46.1 µM]	.
CN(c1ccccc1)c1nc2ccsc2c(=O)s1	?	3.16µM*	12µM*	?	13µM*
COc1cccc(Oc2nnnn2-c2ccccc2)c1	.	3.98µM*	16.9µM*	?	?
Cc1cccc(CSc2ncc(CO)n2Cc2ccc(F)cc2)c1	.	.	-1.4%	.	.
CCOC(=O)CNC(=O)CSc1nnc(SCC(=O)NCC(=O)OCC)s1	-31.9%	3.2%	-3.3%	1.6%	4.7%
NC(=O)NC(=O)CN1c2cccc3cccc(c23)S1(=O)=O	.	1.7%	1.5%	-1.1%	2.1%
COc1ccc([C@H]2CC(=O)C=C(c3ccc4cc[nH]c4c3)C2)cc1	.	-3.9%	-0.1%	6.6%	0.4%
O=C(Nc1ccc(S(=O)(=O)Nc2cnc3ccccc3n2)cc1)c1ccccc1Br	.	-9.1%	4.4%	1.4%	-0.3%
COc1ccc(CC(=O)NNc2ncnc3c2cnn3-c2ccccc2)cc1	1.5%	-2.9%	1.0%	-3.4%	3.6%
CN(CC(=O)Nc1cccc(F)c1)C(=O)c1cn2ccccc2n1	.	-1.5%	3.1%	0.0%	2.4%
